Compound activity (PubChem BioAssay)
Shiga toxin inh = Shiga toxin inhibition. Vero cells, Shiga toxin protein synthesis inhibition reporter. inhibition, % at 38.7 µM. 290,000 compounds, 9.2% hits; in the data active = inhibition mostly above about 28%, no sharp cut-off; inactive = mostly below about 43%; also: 0% is about no effect
CHX counter = counter-screen hit for Shiga toxin inhibitors, cycloheximide; cell reporter, cycloheximide protein synthesis inhibition counterscreen; max response, %; 300,000 compounds, 12% hits; in the data active = max response mostly above about 13%, no sharp cut-off; inactive = mostly below about 14%; also: read at 38.3 µM for the half of the compounds with a filed dose; 0% is about no effect
Lassa entry inh = blocks Lassa virus binding to or entry into cells; Lassa virus pseudotype entry inhibition, cell reporter; Potency, µM (top dose mostly 37.9 µM), for inactives: at the top dose activity change, negative = inhibition, hits mostly inhibitors; 300,000 compounds, 1.2% hits; AID 540256; calls by dose curve; tested in HEK293 cells; also: potency is read from the fitted curve at half-maximal effect; % is scaled to controls: 0 for no effect and ±100 for the full control effect; nearly all actives have a fitted effect of over 50% in size
MARV entry inh = Marburg virus entry inhibition; 300,000 compounds, 1.8% hits; Marburg virus pseudotyped entry inhibition, cell reporter; Potency, µM (titrated, usually from 37.8 µM), for the others: top-dose activity change, negative = inhibition, actives largely listed as inhibitors; AID 540276; calls by dose curve; tested in HEK293 cells; also: potency is read from the fitted curve at half-maximal effect; % is scaled to controls: 0 for no effect and ±100 for the full control effect
An asterisk follows results filed as active; ? = inconclusive; · = no result given; [ ] = dose if it differs, or a comment. Rows were chosen to be rich in hits. Some 12% of all compounds tested hit in one or more screens of this group.

SMILES	Shiga toxin inh	CHX counter	Lassa entry inh	MARV entry inh
COC(=O)CSc1nc2ccc(C)cc2cc1C#N	149*	36*	·	·
O=C(Cc1ccccc1)Nc1ccc(N2CCCC2)cc1	30	15	15%	7%[46.1 µM]
O=C(Cn1cnc([N+](=O)[O-])c1)Nc1ccccc1C(F)(F)F	-2	-1	5%[46.1 µM]	16%[46.1 µM]
CCOC(=O)c1cccc(NC(=O)c2ccc3c(c2)nnn3C2CCCC2)c1	·	·	9%[46.1 µM]	·
O=c1c2cc(-c3ccccc3)sc2ncn1/N=C/c1ccco1	83	37*	?	?
O=C(Cc1ccc(Cl)c(Cl)c1)Nc1ccc(S(=O)(=O)Nc2ncccn2)cc1	-10	-4	20%	2%[46.1 µM]
O=C(CSCc1ccc(Cl)cc1)Nc1ccc2c(c1)OCO2	28	-1	-2%	-2%[46.1 µM]
CN(Cc1ccccc1)C(=O)COC(=O)c1ccc(Cl)c(N)c1	67*	51*	-3%	7%
COC(=O)c1ccc(N=NN2CCCCCC2)cc1	88*	79*	29%	?
CC(CC(=O)N1CCc2ccccc21)c1ccccc1 (stereo unspecified)	36	18*	4%	10%[46.1 µM]
COc1ccc(NC(=O)CSc2n[nH]c(CNc3cccc(C)c3)n2)cc1	14	10	2%	?
CSc1nccc(N/N=C/c2ccccc2)n1	90*	59*	-2%[46.1 µM]	?
CCCS(=O)(=O)c1c(S(=O)(=O)CCC)c2cc(C(C)(C)C)ccn2c1C(=O)c1ccc(C)cc1	·	·	-16%[46.1 µM]	-4%[46.1 µM]
COC1=C(OC)C(=O)C(CCCCCCCCCCO)=C(C)C1=O	6	-7	·	·
CON(C)C(=O)Nc1ccc(Br)c(Cl)c1	54*	27*	·	·
CC(=O)Nc1ccc(S(=O)(=O)NC2C3(C)CCC(C3)C2(C)C)cc1 (stereo unspecified)	-4	-1	·	·
O=S(=O)(N/N=C\c1cn(-c2ccccc2)nc1-c1ccccc1)c1ccccc1	17	13	12%	-5%
CCC(O)CC(C(=O)NNc1ccccc1)C(=O)NNc1ccccc1 (stereo unspecified)	-5	-2	?	2.5µM*
COc1ccc2c(COC(=O)CNC(=O)C34CC5CC(CC(C5)C3)C4)cc(=O)oc2c1	3	1	0%	26%
CCc1cc2cc(C(=O)Nc3ccc(F)cc3)sc2s1	76*	30*	0%	?
COC(=O)c1[nH]c2ccc(C)cc2c1NC(=O)CN1CCN(c2ccccc2)CC1	-9	1	?	?
COc1ccc(OC)c(-c2cc(C3CCN(C(=O)OC(C)(C)C)CC3)[nH]n2)c1	44	15*	?	?
Cc1ccc(C)c2sc(NC(=O)c3ccc(S(=O)(=O)N4CCC(C)CC4)cc3)nc12	·	·	-18%[46.1 µM]	·
Cc1ccc2[nH]c(=O)c(CN(Cc3ccccc3)C(=S)NCCCN(C)C)cc2c1	48*	26*	-27%	?
Cc1ccc(C(=O)NC(=S)NCC2CCCO2)cc1Br (stereo unspecified)	78*	52*	1%	?
SMILES	Shiga toxin inh	CHX counter	Lassa entry inh	MARV entry inh
O=C(C=Cc1cccc(Cl)c1)c1ccccc1	·	·	-1%[46.1 µM]	?
Oc1ccccc1-n1nc2ccc3nonc3c2n1	24	-2	·	·
O=C(Nc1cccc(Cl)c1)C1COc2ccccc2O1 (stereo unspecified)	29	16*	·	·
Fc1ccc2[nH]c3c(N4CCc5ccccc5C4)ncnc3c2c1	-12	7	?	?
O=C(CSc1ccc(-c2ccccn2)nn1)NC1CCCCC1	25	14	?	?
COc1ccccc1C(=O)Nc1nnc(S(=O)(=O)N2CCOCC2)s1	16	14*	·	·
Cc1ccc(C2=NNC3(CCOC(C)(C)C3)S2)cc1 (stereo unspecified)	54*	37*	14%[46.1 µM]	?
Cc1ccc(NC(=O)CN2CCN(S(=O)(=O)c3ccc(F)cc3)CC2)cc1C	·	·	-3%	-11%
Cn1cc(Cl)c(C(=O)Nc2nccs2)n1	71*	40*	6%[46.1 µM]	21%[46.1 µM]
O=C(Nc1ccc2c(c1)oc1ccccc12)c1ccncc1	67*	51*	2%	?
CN(C)CCNC(=O)c1ccccc1	-14	-3	-10%	?
CCOc1ccc(OCC)c(NC(=O)C2CCN(c3nnc(-n4cccc4)s3)CC2)c1	·	·	20%[46.1 µM]	·
CCCCN(C(=O)Cn1nnc2ccccc21)C(C(=O)NCCOC)c1cccs1 (stereo unspecified)	-3	-3	-2%	10%
O=C(CNCc1cccs1)Nc1ccc(N2CCCCCC2)cc1	60*	27*	16%[46.1 µM]	1%[46.1 µM]
CC(NC(=O)c1cc(F)c(F)c(F)c1F)c1ccc(-n2ccnc2)cc1 (stereo unspecified)	-9	-1	·	·
Cc1occc1C(=O)N/N=C/c1cccnc1	75*	25*	?	-1%
c1cc(C2CCN(Cc3nc(-c4ccc5c(c4)OCO5)no3)CC2)ccn1	-12	-2	·	·
COc1cccc(C(=O)Nc2ccc(-c3nnc(-c4ccco4)o3)cc2)c1	57	17*	?	7%
CCOc1ccc(N2C(=O)C(C)CNC2=S)cc1 (stereo unspecified)	·	·	13%	28%
CC(=O)Nc1ccc(NCc2cccs2)cc1	28	12	8%[46.1 µM]	19%[46.1 µM]
CCOc1ccc(C(=O)OC(C)CN2CCCCC2)cc1 (stereo unspecified)	26*	10	-2%[46.1 µM]	1%[46.1 µM]
O=C(c1ccco1)c1cn(Cc2ccccc2)c2ccccc12	77*	38*	5%	4%
CCN(CC)c1ccc(NC(=O)c2c(OC)cccc2OC)c(C)c1	-17	9	0%	16%
Cc1cccc(NC(=O)NC(=O)c2ccccc2)n1	74*	20	17%	?
COc1ccc(-n2ncc3c2ncn2nc(-c4ccc(OC)c(OC)c4)nc32)cc1	·	·	5%[46.1 µM]	23%[46.1 µM]
SMILES	Shiga toxin inh	CHX counter	Lassa entry inh	MARV entry inh
COc1ccc(C(=O)N2CCc3ccccc32)cc1	46*	30*	14%	?
Cc1ccccc1NC(=O)c1nc2nccc(C)n2n1	72*	38*	·	·
COCCCNC(=O)Cn1nnc(-c2ccc(NC(=O)c3ccccc3OC)cc2)n1	20	6	14%	-4%
CC(C)(C)OC(=O)N1CCC(c2c(C(=O)N3CCN(C(=O)c4ccco4)CC3)cnn2-c2ccc(Cl)cc2)CC1	·	·	6%[46.1 µM]	·
CCCNC(=O)c1ccc(SC)cc1OC	17	12	?	1%
CCOC(=O)N(O)c1ccc(C=Cc2ccccc2)cc1	·	·	0.63µM*	1.3µM*
O=C(CCNc1ccc(F)cc1)c1cccc([N+](=O)[O-])c1	-5	12	-12%	11%
CCOc1ccc(CNc2nnnn2C)cc1	·	-2	·	·
Cc1ccc(C2SCCN2C(=O)c2ccc([N+](=O)[O-])cc2)cc1 (stereo unspecified)	14	-5	-12%	-3%
S=c1[nH]c(-c2ccc(Br)cc2)cn1CCc1ccccc1	-12	14	-21%	-1%[46.1 µM]
O=C(NN=C1C2CC3CC1CC(Cl)(C3)C2)c1cccs1	35	45*	20%	?
Cc1ccc2nc(NC(=O)CCCC(=O)O)sc2c1	6	-3	·	·
O=C(Nc1ccc(Cl)c(Cl)c1)N1CCCCCC1	90*	51*	-1%[46.1 µM]	?
COc1cc2ccccc2cc1C(=O)Nc1ccc2oc(-c3cccc(Cl)c3Cl)nc2c1	·	·	-16%[46.1 µM]	·
